This is a sample that favours compounds with a hit; in the whole collection about 8.8% have one here.
HT1080 IDH1KD tx = qHTS for induction of synthetic lethality in tumor cells producing 2HG: qHTS for the HT-1080-IDH1KD cell line | Potency, µM (series often up to 46.1 µM), usual class: cytotoxic | 360,000 compounds, 2% hits | HT-1080 IDH1 knockdown viability, ATP luminescence, 48 h | AID 686971, 2013
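% activity derives from luminescence (CellTiter-Glo), normalised to DMSO and no-cell wells. HT-1080-IDH1KD cells, 750/well, had 48 h compound exposure at 37 °C.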
KB-3-1 cytotox = qHTS assay for MDR1-selective chemotherapeutics: Primary screen using the parental adenocarcinoma cell KB-3-1. KB-3-1 viability, CellTiter-Glo ATP luminescence, 72 h. Potency, µM (highest dose often 46.1 µM), hits mostly cytotoxic. 400,000 compounds, 1.4% hits; also: nearly all actives have a fitted effect of over 60% in size
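72 h, 37 °C compound treatment of KB-3-1 parental cells; CellTiter-Glo added, 10 min, luminescence read. Data corrected against DMSO-only plates and normalized before curve fitting.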
IL1B secr inh = qHTS for Inhibitors of Inflammasome Signaling: IL-1-beta AlphaLISA Primary Screen; THP-1 LPS/ATP IL-1B secretion, AlphaLISA, 16 h; active compounds read low; activity change, % at 57.5 µM; 360,000 compounds, 4.7% hits; in the data active = activity change below about -50%; inconclusive = mostly about -30% to -49%
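THP-1 cells pretreated 1 hr with compounds (up to 57.5 uM final), then stimulated with LPS (250 ng/mL final) plus ATP (1.25 mM final); secreted IL-1B measured by AlphaLISA after 16 hr, decreased signal indicating inhibition.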
HT1080-NT tox = qHTS for induction of synthetic lethality in tumor cells producing 2HG: qHTS for the HT-1080-NT fibrosarcoma cell line. 360,000 compounds, 1.6% hits. Potency, µM (highest dose often 46.1 µM), most hits filed as cytotoxic. HT-1080-NT fibrosarcoma viability, CellTiter-Glo ATP luminescence, 48 h;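 also: NT is the 2HG producing partner of a matched IDH1 knockdown line; nearly all actives have a fitted effect of over 55% in size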
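Compounds were tested in concentration-response format on HT-1080-NT cells for 48 hours at 37 degrees C. Cell viability came from CellTiter-Glo luminescence; curves were classified by r2, response magnitude and activity.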
KB-V1 MDR tox = qHTS assay for MDR1-selective chemotherapeutics: Primary screen using the drug-selected MDR subline cells KB-V1; KB-V1 MDR cells viability, CellTiter-Glo, 72 h; Potency, µM (top dose mostly 46.1 µM), actives largely listed as cytotoxic; 400,000 compounds, 3.4% hits; also: nearly all actives have a fitted effect of over 60% in size
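Luminescent ATP read-out (CellTiter-Glo, 10 min) measures survival of drug-selected KB-V1 MDR cells after 72 h, 37 degrees C compound exposure. Medium: phenol-red-free DMEM, 10% FBS. Values from fitted concentration-response curves.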
A number is an active result; 0 = inactive; ? = inconclusive; - = no result shown; [ ] = remark or other dose. Unless noted, calls follow the shape of the dose curve; as a rule, active = well fitted curve in the direction sought with a large enough effect; inconclusive = small, poorly fitted or top-dose-only effect, or another doubt; inactive = no such curve, though single readings can be large; an effect the other way counts as inactive or inconclusive.

SMILES	HT1080 IDH1KD tx	KB-3-1 cytotox	IL1B secr inh	HT1080-NT tox	KB-V1 MDR tox
CCOC(=O)C1=C(C)N=C2SC=C(C)N2C1c1ccc(OC)cc1 (stereo not drawn)	21µM	?	0	16µM	?
Oc1c(CN2CCCCC2)ccc2cccnc12	3.3µM	?	-98	2.1µM	?
Cc1cc(C)c(-c2csc(NC(=O)/C=C/c3cccs3)n2)c(C)c1	0	?	0	0	5.2µM
CCn1ncc(Br)c1C(=O)Nc1ccc(C(C)C)cc1	0	0	-85.0	0	0
Cc1ccc2c(CC(=O)Nc3cccc(Cl)c3C)coc2c1	-	0	-	-	0
CC1(C(=O)NC(=S)NNC(=O)c2ccncc2)CCCCC1	?	?	0	0	?
COc1ccc(NC(=O)COC(=O)/C=C/C(=O)OCC(=O)Nc2ccc(OC)c(Cl)c2)cc1Cl	?	0	-103	?	0
C=CCn1c(=O)c2c3c(sc2n2c(Nc4ccc(OC)cc4)nnc12)CCCC3	0	?	-70.9	0	?
CN1C[C@@H]2[C@@H]3C(=O)N(C)C(=O)[C@@H]3[C@](Cc3ccccc3)(C1=O)N2C(=O)c1ccc(F)cc1	0	0	0	0	0
O=[N+]([O-])c1cc(Cl)ccc1N1CCOCC1	0	0	0	0	0
O=[N+]([O-])c1ccc2c(c1)C(=Nc1ccccc1)c1ccccc1-2	0	0	0	0	0
CC1Cc2ccccc2N1S(=O)(=O)c1ccc2c(c1)n(C)c(=O)c(=O)n2C (stereo not drawn)	0	0	0	0	16µM
Cc1cc(NC(=O)c2cccc(S(=O)(=O)N3CCCCC3)c2)no1	0	0	0	0	0
Cc1cc(Sc2ncnc(N)c2[N+](=O)[O-])ncn1	7.3µM	4.6µM	-100	13µM	?
COc1ccc(N2CCN(C(=O)c3ccc(OCc4c(C)noc4C)c(OC)c3)CC2)cc1	0[9.24 µM]	0	0	0	12µM
COc1ccc(CNC(=O)C(=O)NCC2CCCO2)cc1 (stereo not drawn)	0	18µM	0	0	0
CCCNC(=O)N1CCN(S(=O)(=O)c2ccc3c(ccn3C)c2)CC1	-	0	-	-	0
c1ccc(COc2ccc(OCCCNC3CCCC3)cc2)cc1	?	?	-96	23µM	?
Cn1c(Sc2ccccc2Cl)c(C=O)c2ccccc21	0	0	-62.7	0	?
Cc1nn(-c2ccccc2)c(Cl)c1/C=N/NC(N)=O	0	?	-	0	2.1µM
C#CCNC(=O)C1=C[C@@H](c2ccc(C(F)(F)F)cc2)[C@H](CCCO)[C@@H](OCC)O1	0	0	0	0	0
COCc1c(C(=O)NCc2ccccc2CN2CCCC2)oc2ccccc12	0	0	0	0	0
COC(=O)C1=C(C)NC(C)=C(C(=O)OC)C1C(=O)OCc1nnc(-c2ccccc2Cl)o1	0	0	0	0	0
Cc1ccc(-c2cc3nc(-c4ccccc4)cc(N)n3n2)cc1	0	0	0	0	0
O=C(COC(=O)Cc1n[nH]c(=O)c2ccccc12)Nc1c(Cl)cccc1C(F)(F)F	0	0	0	0	0
COc1cc(NS(=O)(=O)c2ccc(N/C=C(\C=O)c3nc4ccccc4o3)cc2)nc(OC)n1	0	0	0	0	0
Cc1cccc(C(=O)NCCC(=O)Nc2ccc(F)c([N+](=O)[O-])c2)c1	0	0	-64	0	0
COc1ccc(CCNc2nc(-c3ccc(C)cc3)cc(C(F)F)n2)cc1OC	-	0	-	-	0
CCN(CC(=O)Nc1ccc2c(c1)OCCO2)C(=O)/C=C/c1cccc(Br)c1	0	0	0	0	0
CN(CCc1ccccc1)C(=O)c1ccc(NC(=O)Cc2cccc([N+](=O)[O-])c2)cc1	0	?	-50.8	0	0
